{"source": "PubChem BioAssay AID602252", "about": "(Broad Institute, 2012)", "note": "Out of some 300,000 compounds screened, about 2,700 (0.9%) were called active.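 How the source made its calls: active means mean inhibition of at least 30% with at least half of replicates also reaching 30%; inconclusive means no clear call, values can overlap the other calls; inactive means the rest.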 For the sample, actives were picked, then their nearest neighbours and some compounds at random.", "data": [{"target": "Golgi-associated PDZ and coiled-coil motif-containing protein (Homo sapiens) (UniProt Q9HD26)", "experiment": "untagged CAL PDZ binding inhibitors, primary screen, biochemical, fluorescence polarization, HTS (AID 602252);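 further: 0% = DMSO neutral control and 100% = excess unlabeled competitor peptide PRC23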", "conditions": "purified CAL PDZ, TMR-peptide fluorescence polarization, 1 h; at 24.9 µM; stronger effect = higher value", "values": [{"smiles": "COc1ccc(-c2ccc(CCC(=O)O)n2-c2ccc(O)cc2)cc1", "inhibition": "-0.609% (inactive)"}, {"smiles": "CCN(CC(=O)Nc1cc(Cl)ccc1C)C(=O)CSCc1ccccc1", "inhibition": "-0.344% (inactive)"}, {"smiles": "Cc1cccc(NC(=O)c2cccc(S(=O)(=O)N3CCCC3)c2)n1", "inhibition": "-2.35% (inactive)"}, {"smiles": "COC(=O)c1ccc(NCc2cc(O)ccc2O)cc1", "inhibition": "0.712% (inactive)"}, {"smiles": "CCOC(=O)C1CCCN(C(=O)C2CCN(S(=O)(=O)c3ccc(Cl)c(C(F)(F)F)c3)CC2)C1", "note": "(stereo not given)", "inhibition": "-2.17% (inactive)"}, {"smiles": "COc1ccc(OCC(=O)N2CCN(C(=O)COc3ccccc3)CC2)cc1", "inhibition": "-1.31% (inactive)"}, {"smiles": "O=C(N/N=C/c1ccc(OC(=O)c2ccccc2Cl)cc1)c1ccc(O)cc1", "inhibition": "-4.63% (inactive)"}, {"smiles": "O=C(Nc1ccc(N2CCOCC2)cc1)c1ccc(-c2ccccc2[N+](=O)[O-])o1", "inhibition": "-1.55% (inactive)"}, {"smiles": "COc1ccc(-c2noc(CCC(=O)N3CCN(c4cccc(C)c4)CC3)n2)cc1", "inhibition": "-3.56% (inactive)"}, {"smiles": "CCN(CC(=O)NCc1ccc(Cl)cc1)C(=O)CSc1ccccc1", "inhibition": "62.6% (active)"}, {"smiles": "Cn1c(CCN2CCCC2)nc2cc(NS(=O)(=O)c3ccccc3)ccc21", "inhibition": "-2.75% (inactive)"}, {"smiles": "COc1ccc(C)cc1NC(=O)CSc1nnc(CC(=O)Nc2ccccc2F)n1C", "inhibition": "-5.79% (inactive)"}, {"smiles": "CN(CCc1ccccc1)C(=O)c1cccc(NC(=O)Cc2cccc(NC(=O)C3CCCN(C(=O)CCc4ccccc4)C3)c2)c1", "note": "(stereo not given)", "inhibition": "-1.89% (inactive)"}, {"smiles": "CCN(CC)C(=O)[C@H]1C[C@H](CC(=O)NCC23CC4CC(CC(C4)C2)C3)C(=O)N2CCc3c([nH]c4cc(CCC(=O)N(C)C)ccc34)[C@]12C", "inhibition": "-1.84% (inactive)"}, {"smiles": "COc1ccc(CC(=O)N[C@@H]2c3cc(OC)c(OC)cc3C[C@H]2OCc2ccccc2)cc1", "inhibition": "-0.172% (inactive)"}, {"smiles": "CC(C)(C)OC(=O)C[C@@H]1C/C=C\\C[C@@H](CC(=O)N[C@H](CO)Cc2ccccc2)C(=O)NCCOC1=O", "inhibition": "-9.11% (inactive)"}, {"smiles": "CCCCN(C(=O)CSCc1ccc(C)cc1)c1c(N)n(Cc2ccccc2)c(=O)[nH]c1=O", "inhibition": "-2.71% (inactive)"}, {"smiles": "Oc1ccc(-c2[nH]ncc2-c2nc3ccccc3s2)c(O)c1", "inhibition": "-4.79% (inactive)"}, {"smiles": "CCN1CCN(CCNC(=O)c2ccc(/C=C3/Sc4ccccc4N(Cc4cccc(C)c4)C3=O)cc2)CC1", "inhibition": "-8.21% (inactive)"}, {"smiles": "COc1cc(/C=C2/C(=O)ON=C2C)ccc1OCc1cccc(F)c1", "inhibition": "40.4% (active)"}, {"smiles": "Cc1cc(N/N=C/c2ccccc2F)c2ccccc2n1", "inhibition": "30.5% (active)"}, {"smiles": "CC1(C)CCSC(/C=C/c2ccccc2)=N1", "inhibition": "76.1% (active)"}, {"smiles": "CCN(CC(=O)NCc1ccc(Cl)cc1)C(=O)c1c(C)noc1C", "inhibition": "-2.21% (inactive)"}, {"smiles": "CCc1cc(C(=O)Nc2nnc(C3CC3)s2)sc1C", "inhibition": "-1.8% (inactive)"}, {"smiles": "CCn1c(SCC(=O)Nc2ccc(S(=O)(=O)Nc3onc(C)c3C)cc2)nnc1-c1ccccc1", "inhibition": "30.7% (active)"}, {"smiles": "CC(C)N(Cc1nnc(-c2ccccc2Br)o1)C(=O)c1cc(Cl)nc2ccccc12", "inhibition": "2.14% (inactive)"}, {"smiles": "COC(=O)[C@]1(Cc2ccccc2)N[C@H](CN(C)S(=O)(=O)c2ccc(F)cc2)[C@@H]2C(=O)N(Cc3ccccc3)C(=O)[C@@H]21", "inhibition": "-4.16% (inactive)"}, {"smiles": "COc1ccc(CCNC(=O)c2ccc3c(c2)NC(=O)C(N2CCOCC2)S3)cc1OC", "note": "(stereo not given)", "inhibition": "-1.17% (inactive)"}, {"smiles": "CCOCc1nnc(NC(=O)CCS(=O)(=O)Cc2ccccc2)s1", "inhibition": "-2.55% (inactive)"}, {"smiles": "COc1ccc(C(=O)Nc2cccc(/C=C(/CCC(=O)O)c3nc4ccccc4s3)c2)cc1", "inhibition": "-1.62% (inactive)"}, {"smiles": "Cc1ccc(C2(C)NC(=O)N(CC(=O)N3CC(=O)Nc4ccccc43)C2=O)cc1", "note": "(stereo not given)", "inhibition": "-3.12% (inactive)"}, {"smiles": "CSCCC(NC(=O)c1ccccc1)C(=O)N1CCCCCCC1", "note": "(stereo not given)", "inhibition": "-1.09% (inactive)"}, {"smiles": "CN(C(=O)c1cccc(NC(=O)Cc2ccc(NC(=O)C3CCN(C(=O)C4CCCCC4)CC3)cc2)c1)C1CCC1", "inhibition": "-2.99% (inactive)"}, {"smiles": "Cc1ccc(S(=O)(=O)NC[C@H]2O[C@@H](n3cnc4c(N)ncnc43)[C@H](O)[C@@H]2O)s1", "inhibition": "-0.852% (inactive)"}, {"smiles": "COc1ccccc1-n1nnnc1S(=O)(=O)Cc1ccc(Cl)cc1", "inhibition": "95.3% (active)"}, {"smiles": "CCOc1ccc(CCNC(=O)COC(=O)C2CCN(S(=O)(=O)c3ccccc3)CC2)cc1OCC", "inhibition": "-1.05% (inactive)"}, {"smiles": "CCC(Oc1ccccc1C)C(=O)Nc1ccc(S(=O)(=O)Nc2cc(C)on2)cc1", "note": "(stereo not given)", "inhibition": "71.5% (active)"}, {"smiles": "Cc1ncoc1C(=O)NCCC(c1ccccc1)c1ccccc1", "inhibition": "56.7% (active)"}, {"smiles": "O=C1OCC2=C1C(c1ccc(Cl)cc1)c1cc3c(cc1O2)OCO3", "note": "(stereo not given)", "inhibition": "7.51% (inactive)"}, {"smiles": "CC(C)c1ccc(C=NNc2ccc([N+](=O)[O-])cn2)cc1", "inhibition": "-3.5% (inactive)"}, {"smiles": "CN(O)C(=S)c1ccccc1", "inhibition": "-3.98% (inactive)"}, {"smiles": "CCc1ccccc1NC(=O)c1ccc2c(c1)CCN2S(C)(=O)=O", "inhibition": "40% (active)"}, {"smiles": "COc1ccc(CC(=O)Nc2nc(-c3ccc(F)c(F)c3)cs2)cc1OC", "inhibition": "-3.84% (inactive)"}, {"smiles": "CCOC(=O)C(C)n1cnc2sc(C)c(C)c2c1=O", "note": "(stereo not given)", "inhibition": "-4.48% (inactive)"}, {"smiles": "CSc1ncnc2c1ncn2CC(=O)C1CCC2C3CCC4=CC(=O)CCC4(C)C3CCC12C", "note": "(stereo not given)", "inhibition": "2.07% (inactive)"}, {"smiles": "CC[C@]12c3[nH]c4cc(CCC(=O)N(C)C)ccc4c3CCN1C(=O)[C@@H](CC(=O)NCC13CC4CC(CC(C4)C1)C3)C[C@@H]2C(=O)N1CCN(C(=O)C2CC2)CC1", "inhibition": "5.74% (inactive)"}, {"smiles": "COc1ccc(NC(=O)NCc2ccc3c(c2)OCO3)c(OC)c1", "inhibition": "-1.76% (inactive)"}, {"smiles": "Cc1oc2nc(SCC(=O)Nc3ccc(S(N)(=O)=O)cc3)nc(NC(=O)c3ccccc3)c2c1C", "inhibition": "30.6% (active)"}, {"smiles": "Nn1c(Cc2cccc3ccccc23)nnc1SCC(=O)N1CC(=O)Nc2ccccc21", "inhibition": "1.45% (inactive)"}, {"smiles": "C=CCNC(=S)N/N=C/c1ccc(OCc2ccccc2)cc1", "inhibition": "51.2% (active)"}, {"smiles": "COc1cc(C(=O)NC2CCN(C)CC2)ccc1Nc1ncc2c(n1)N(C1CCC(O)CC1)CCC(=O)N2C", "note": "(stereo not given)", "inhibition": "-0.543% (inactive)"}, {"smiles": "Cc1ccc(S(=O)(=O)NC2CCCCCC2)cc1", "inhibition": "0.011% (inactive)"}, {"smiles": "Cc1cccc(NC(=O)/C(=C\\c2ccco2)NC(=O)c2ccccc2)c1", "inhibition": "79.4% (active)"}, {"smiles": "CC(C)(C)C(=O)Nc1cccc(-c2ccc[nH]2)n1", "inhibition": "-1.63% (inactive)"}, {"smiles": "COc1ccc(OCc2cc(C(=O)N3CCCC3)no2)c2ccccc12", "inhibition": "-4.16% (inactive)"}, {"smiles": "Cc1ccc(NC(=O)c2ccc(Cl)nc2)cc1S(=O)(=O)N1CCOCC1", "inhibition": "-1.23% (inactive)"}, {"smiles": "CCOc1ccc(NC(=O)CN(C)CC(=O)NC(C)c2ccccc2)cc1OCC", "note": "(stereo not given)", "inhibition": "39.5% (active)"}, {"smiles": "COc1ccc(/C=C/c2noc(-c3ccccc3OC(C)=O)n2)cc1", "inhibition": "87% (active)"}, {"smiles": "Cc1nc(N)[nH]c(=O)c1Oc1cccc(C(F)(F)F)c1", "inhibition": "71.1% (active)"}, {"smiles": "C=CCNC(=S)N1CCN(CCN=Cc2c(C)[nH]n(-c3ccc([N+](=O)[O-])cc3)c2=O)CC1", "inhibition": "-1.05% (inactive)"}, {"smiles": "Cc1cn(C2CC(O)C(CO)O2)c(=O)n(CCCc2ccccc2)c1=O", "note": "(stereo not given)", "inhibition": "-2.38% (inactive)"}, {"smiles": "CCn1c(-c2ccncc2)n[nH]c1=S", "inhibition": "-0.231% (inactive)"}, {"smiles": "Cc1c(NC(=O)Nc2ccccc2)cccc1[N+](=O)[O-]", "inhibition": "-0.291% (inactive)"}, {"smiles": "CN(C)C(=S)N=c1ssc(=S)n1Cc1ccco1", "inhibition": "-2.26% (inactive)"}, {"smiles": "CCOC(=O)c1sc2nc(CSCC(=O)OCc3ccc(C(=O)OC)o3)[nH]c(=O)c2c1C", "inhibition": "-1.2% (inactive)"}, {"smiles": "COc1cc(C2c3cc4c(cc3C(O)C3COC(=O)C23)OCO4)cc(OC)c1OC", "note": "(stereo not given)", "inhibition": "-1.27% (inactive)"}, {"smiles": "COc1ccc(C)cc1NC(=O)Nc1ccccc1SC", "inhibition": "-2.98% (inactive)"}, {"smiles": "CCCCC(=O)NC(c1ccc(OC)c(OC)c1)c1ccc2cccnc2c1O", "note": "(stereo not given)", "inhibition": "-1.93% (inactive)"}, {"smiles": "CCOc1ccc(-c2nc(C)sc2CC(=O)O)cc1", "inhibition": "-0.665% (inactive)"}, {"smiles": "CCC(C)NC(=O)CN(C1CCCCC1)S(C)(=O)=O", "note": "(stereo not given)", "inhibition": "7.29% (inactive)"}, {"smiles": "O=C(Cn1cnc2c(OCc3ccccc3)ncnc21)NCc1nc2ccccc2[nH]1", "inhibition": "9.79% (inactive)"}, {"smiles": "Cn1nc(C(C)(C)C)c([N+](=O)[O-])c1C(N)=O", "inhibition": "-0.311% (inactive)"}, {"smiles": "Cc1cccc(CC2(O)C(=O)Nc3ccccc32)n1", "note": "(stereo not given)", "inhibition": "3.12% (inactive)"}, {"smiles": "OC(c1nc2ccc(F)cc2[nH]1)C(O)c1nc2ccc(F)cc2[nH]1", "note": "(stereo not given)", "inhibition": "37% (active)"}, {"smiles": "CC(C)OC(=O)c1ccc(NCc2cc(O)ccc2O)cc1Cl", "inhibition": "0.191% (inactive)"}, {"smiles": "COc1cccc(-n2c(SCC(=O)NC3CCS(=O)(=O)C3)nc3ccccc3c2=O)c1", "note": "(stereo not given)", "inhibition": "-4.98% (inactive)"}, {"smiles": "NS(=O)(=O)c1ccc(CNC(=O)c2cccc(S(=O)(=O)N3CCc4ccccc43)c2)cc1", "inhibition": "-0.134% (inactive)"}, {"smiles": "Cc1ccc(S(=O)(=O)NCCC(c2ccccc2)c2ccccc2)cc1C(=O)O", "inhibition": "3.3% (inactive)"}, {"smiles": "O=C(CSc1nc2ccccc2c(=O)n1Cc1ccc(F)cc1)NCC1CCCO1", "note": "(stereo not given)", "inhibition": "0.714% (inactive)"}, {"smiles": "O=C(NCc1cccs1)C1CCN(S(=O)(=O)c2ccc3c(c2)OCCO3)CC1", "inhibition": "-6.83% (inactive)"}, {"smiles": "CCCc1cc(-c2n[nH]c(=S)n2Cc2ccccc2)cs1", "inhibition": "-5.83% (inactive)"}, {"smiles": "O=C(c1ccc(N2CCOCC2)c([N+](=O)[O-])c1)N1CCN(c2ccccc2F)CC1", "inhibition": "-2.67% (inactive)"}, {"smiles": "CC(=O)c1c(C)[nH]c(C(=O)OCC(=O)Nc2cc(S(=O)(=O)N3CCCCC3)ccc2C)c1C", "inhibition": "-0.974% (inactive)"}, {"smiles": "O=C(C1CCN(C2CCN(Cc3cccc4c3OCO4)CC2)CC1)N1CCOCC1", "inhibition": "37.8% (active)"}, {"smiles": "Cc1ccc(C(=O)NCC(c2cccs2)N(C)C)cc1S(=O)(=O)N1CCOCC1", "note": "(stereo not given)", "inhibition": "47.1% (active)"}, {"smiles": "COc1ccccc1C(=O)NCCC(=O)NCC(c1ccco1)N1CCCCC1", "note": "(stereo not given)", "inhibition": "2.93% (inactive)"}, {"smiles": "CC(=O)Nc1ccc(C(=O)Nc2cc(S(=O)(=O)N3CCOCC3)ccc2N2CCOCC2)cc1", "inhibition": "-4.08% (inactive)"}, {"smiles": "COC[C@@H]1NS(=O)(=O)c2ccc(Br)cc2O[C@H]1c1ccccc1", "inhibition": "-7.2% (inactive)"}, {"smiles": "CCN(CC)S(=O)(=O)c1ccc(N2CCOCC2)c(C(=O)O)c1", "inhibition": "-7.23% (inactive)"}, {"smiles": "O=C1N[C@@H](c2ccccc2)COC(=O)[C@H](Cc2ccc(F)cc2)C/C=C\\C[C@@H]1CC(=O)N(CCO)Cc1ccccc1", "inhibition": "2.21% (inactive)"}]}]}
